From PubChem BioAssay AID1645853 (Buhrlage Lab, Dana-Farber Cancer Institute and Novartis …, 2021)
The campaign covered roughly 47,000 compounds. About 2,000 (4.3%) were called active. Rule as the data show it: active = inhibition above about 30%; inactive = the rest. This excerpt belongs to a sample that is enriched for actives.

molecular target: Ubiquitin carboxyl-terminal hydrolase 8 (Homo sapiens) (UniProt P40818); assay: blocks human USP8 ubiquitin-rhodamine cleavage (AID 1645853); conditions: purified USP8, Ub-rhodamine cleavage fluorescence, 30 min; at 20 µM; active compounds read high
Sequence (P40818 whole entry, looked up): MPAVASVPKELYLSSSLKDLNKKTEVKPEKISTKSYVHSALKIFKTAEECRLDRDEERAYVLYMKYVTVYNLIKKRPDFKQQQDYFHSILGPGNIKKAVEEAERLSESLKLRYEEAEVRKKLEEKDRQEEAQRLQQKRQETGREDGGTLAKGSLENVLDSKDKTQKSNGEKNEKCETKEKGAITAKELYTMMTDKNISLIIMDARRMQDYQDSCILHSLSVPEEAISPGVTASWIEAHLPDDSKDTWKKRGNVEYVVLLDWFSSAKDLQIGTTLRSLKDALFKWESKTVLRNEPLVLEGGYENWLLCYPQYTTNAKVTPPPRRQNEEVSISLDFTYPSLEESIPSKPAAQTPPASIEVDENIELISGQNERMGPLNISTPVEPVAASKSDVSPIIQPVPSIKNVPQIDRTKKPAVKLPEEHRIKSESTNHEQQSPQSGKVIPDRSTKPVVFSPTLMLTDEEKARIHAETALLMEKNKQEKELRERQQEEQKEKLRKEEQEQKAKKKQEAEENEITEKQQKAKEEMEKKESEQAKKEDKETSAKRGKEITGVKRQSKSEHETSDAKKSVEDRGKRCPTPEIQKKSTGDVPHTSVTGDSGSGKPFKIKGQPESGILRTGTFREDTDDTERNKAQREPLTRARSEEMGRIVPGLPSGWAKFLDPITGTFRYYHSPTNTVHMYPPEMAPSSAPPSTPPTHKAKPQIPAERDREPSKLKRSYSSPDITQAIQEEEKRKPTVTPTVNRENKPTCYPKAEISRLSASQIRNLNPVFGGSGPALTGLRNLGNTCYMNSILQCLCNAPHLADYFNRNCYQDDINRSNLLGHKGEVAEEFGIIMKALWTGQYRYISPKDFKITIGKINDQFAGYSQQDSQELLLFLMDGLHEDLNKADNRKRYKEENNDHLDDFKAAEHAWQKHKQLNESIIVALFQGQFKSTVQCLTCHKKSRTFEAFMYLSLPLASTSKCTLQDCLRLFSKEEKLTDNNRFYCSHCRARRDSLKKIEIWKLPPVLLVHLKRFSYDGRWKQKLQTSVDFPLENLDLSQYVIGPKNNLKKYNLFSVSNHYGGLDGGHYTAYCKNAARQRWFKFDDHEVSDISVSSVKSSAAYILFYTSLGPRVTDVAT

inhibition, active:
CNC(=O)N1C[C@H]2C[C@H](C(=O)Nc3ccc4c(c3)OCO4)[C@@H](C1)O2 37%
C#CCOc1ccc2ccccc2c1CN1CCc2ccccc2C1 41.1%
C=C1CCC2[C@](C)(CCC[C@]2(C)C(=O)OC)[C@H]1CCc1ccoc1C[N+](C)(C)Cc1ccccc1 (some centres not stated) 30.8%
Cn1cc2nc(SCC(=O)NCc3ccc(Cl)cc3)n(CC3CC3)c(=O)c2n1 38.7%
O=C(CCc1csc(NC(=O)c2ccc(=O)[nH]c2)n1)NCCc1c[nH]c2ccccc12 62.3%
COc1ccc(-c2nc3c(c(=O)c4ccccc4n3C)c(=O)n2CCc2ccc(OC)c(OC)c2)cc1 33.9%
O=C(Cc1ccccc1Cl)Nc1ccc(N2CCOCC2)cc1 51.8%
O=C(CN1CCN(CC(=O)Nc2ccc3c(c2)OCO3)CC1)Nc1ccc(F)cc1 38.1%
O=C(NCCc1ccccc1)c1ccc2c(=O)n(Cc3ccco3)c(=O)n(Cc3cccc([N+](=O)[O-])c3)c2c1 83.9%
COc1cccc(CNC(=O)c2ccc3c(=O)nc4c(-c5ccccc5)n[nH]n4c3c2)c1 71.8%
O=C(O)CC1(CC(=O)Nc2ccc(Oc3ccccc3)cc2)CCCC1 33%
Cc1nnn(C23CC4CC(CC(C(=O)NC5CCCC5)(C4)C2)C3)n1 30.1%
c1ccc(-c2ccc(NCc3ccc4c(c3)OCO4)nn2)cc1 92%
CC(C)N(C(=O)CSc1nc2ccc([N+](=O)[O-])cc2s1)C(C)C 49.5%
CC1(C)Cc2c(c(-c3ccco3)nc3sc4c(SCCCc5ccccc5)ncnc4c23)CO1 75.7%
Cc1nc(-c2ccccc2)sc1-c1nc(-c2ccccc2)ncc1S(=O)(=O)c1ccccc1 63.3%
O=C(COc1ccccc1)Nc1cnc(-c2cccc(Cl)c2)nc1 60.7%
Nc1ccc(C(=O)OCC(=O)NC2CCCc3ccccc32)cc1[N+](=O)[O-] (configuration not stated) 50.4%

inhibition, inactive:
CCOc1ccccc1NC(=O)Nc1cc(-c2nc3ccccc3o2)ccc1OC 21.7%
Cc1ccc2c(c1)CN(S(C)(=O)=O)CC1(CCN(CC(=O)N3CCCCC3)CC1)O2 0.0399%
COCCn1cnc2c(-c3ccccc3)cn(CC(=O)NCc3ccccc3)c2c1=O 0.16%
CCCCCn1c(=O)c2sccc2n2c(CCC(=O)NC3CC3)nnc12 5.66%
C[C@@H]1CCCCCCCCC[C@@H](OC(=O)CCC(=O)O)C(=O)/C=C/C(=O)O1 -0.995%
O=C(c1cnn(-c2ccc(Cl)cc2)n1)c1cccs1 2.7%
CCOc1ccccc1C(=O)NCC(c1ccco1)N1CCCC1 (configuration not stated) 23.5%
O=C(CSc1ncn[nH]1)NCc1ccc2c(c1)OCO2 19.2%
O=C(NC(c1ccccc1)C1CC1)c1ccc2c(c1)S(=O)(=O)Nc1ncnn1-2 (configuration not stated) -8.33%
Cc1ccc(-c2noc(-c3cccc(OCC(=O)N(C)C)c3)n2)cc1 -30%
O=C(Nc1ccc2c(c1)OCO2)N1CCCCCC1 5.28%
CC(CS(=O)(=O)c1ccc2c(c1)NC(=O)CCS2)C(=O)N1CCc2ccccc21 (configuration not stated) -14%
CC(=O)c1ccc(NC(=O)c2cccc(-c3nc(-c4ccccc4)no3)c2)cc1 8.62%
O=C1NC2(COC3(CCN(Cc4cccnc4)CC3)C2)Nc2ccc(Cl)cc21 (configuration not stated) -202%
Cn1nnnc1-c1cc(Cl)cc(Cl)c1 -13.4%
Cc1cc(C)c2ccc(NC(=O)c3ccco3)nc2n1 -8.62%
O=C(Nc1ccc(Cl)cc1F)c1cc(-c2ccccn2)n[nH]1 19.3%
O=C(NCCc1ccccc1)c1cc2c(s1)CS(=O)(=O)C2 3.17%
CCN1C(=O)c2ccccc2C(=O)[C@@]2(C)CN(C(=O)c3ccccc3)C[C@@H]12 15.6%
O=C(Nc1ccc2oc(-c3ccccc3)nc2c1)c1cccc(-n2cnnc2)n1 3.67%
Cn1cc(-c2nc(CN3CCCC3Cn3cccn3)cs2)cn1 (configuration not stated) -48.6%
CN1C[C@H]2C[C@H](C(=O)Nc3ccc4c(c3)OCO4)[C@@H](C1)O2 6.94%
Cc1cccc(C2=NC3(CCN(CC(=O)Nc4ccccc4C)CC3)NC2=O)c1 -2.9%
CCOC(=O)c1c(NC(=O)c2ccco2)sc(Cc2ccc3c(c2)OCO3)c1C 20.7%
COc1ccc(OCC(=O)Nc2noc(-c3ccccc3)n2)cc1 15.1%
COc1ccc(CC(=O)Nc2cnc(-c3ccccc3)nc2)cc1 -7.3%
Cc1cc(NC(=O)CSc2nccn2-c2ccc([N+](=O)[O-])cc2)no1 -89.6%
Cc1ccc(F)cc1NC(=O)c1cnc(-c2ccccc2)nc1-c1ccncc1 12.2%
Nn1c(SCC(=O)Nc2ccccc2F)nnc1-c1n[nH]c2c1CCC2 7.87%
CSc1cccc(NC(=O)COc2ccc(C(=O)c3ccccc3)cc2)c1 -0.948%
COc1ccc(NC(=O)c2cc(S(=O)(=O)N3CCCCCC3)cn2C)cc1 0.0121%
CC1[C@@H]2[C@@H](C(=O)N3CCOCC3)C[C@H](CN1S(=O)(=O)N(C)C)N2Cc1ccccc1 (some centres not stated) 0.42%
O=C(NCc1ccccc1)c1c(O)c2cnn(Cc3ccccc3)c2[nH]c1=O 0.46%
Cc1ccccc1-c1nc(-c2cccc(OCC(=O)N3CCOCC3)c2)no1 7.89%
COc1cc2c(cc1OC)C(c1cccs1)N(C(=O)c1ccc3n[nH]nc3c1)CC2 (configuration not stated) 6.71%
COc1cc(NC(=O)CSc2nc3ccncc3[nH]2)cc(OC)c1 1.79%
COc1ccc(NC(=O)c2ccnc(Nc3ccc(OC)cc3)c2)cc1 25.4%
O=C(CSc1nnc(-c2cccnc2)o1)N1CCN(c2ccc(F)cc2)CC1 19%
Cc1nn(-c2ccccc2)c2c1C(C(=O)c1ccc(Cl)s1)CC(=O)N2 (configuration not stated) 10.5%
O=C(Cn1c(=O)n(Cc2ccc3c(c2)OCO3)c(=O)c2ccccc21)NCc1ccco1 8.11%
Cc1nn(-c2ccccc2)c(C)c1S(=O)(=O)N1CCN(c2ccccn2)CC1 -28.5%
CC(C)NC(=O)c1cccc(-n2cnnn2)c1 -259%
CN(c1ccccc1)c1nc(=O)n(CC(=O)Nc2ccc3c(c2)OCCO3)c2ccccc12 -40.3%
Cc1cc(F)ccc1NC(=O)c1cc(C2CC2)n2nccc2n1 -4.45%
COc1ccc(NC(=O)CSc2cn(CC(=O)N3CCCC3)c3ccccc23)cc1 -38.7%
Cc1cc(NC(=O)COC(=O)c2cccc(C)c2O)ccc1Br 0.58%
CCCN1CCC(N2C[C@@H]3CN(S(=O)(=O)c4ccccc4)C[C@@H]3C2)CC1 -38.2%
Cc1ccc(CSc2nnc(/C=C/c3ccccc3)o2)cc1 -1.95%
Cc1ccc(-c2nnc(CCC(=O)O)o2)cc1 3.95%
COc1cccc(C(=O)OCc2csc(-c3ccccc3)n2)c1OC 4.14%
CC(C)CCNC(=O)C1(C)Cn2c(cc3ccccc32)C(=O)N1Cc1ccccc1F (configuration not stated) 0.22%
CC(=O)N1CCc2cc(S(=O)(=O)Nc3ccccc3N3CCN(C)CC3)ccc21 -8.86%
CCCNc1cc(N2CCCC(CCC(=O)N3CCC(C)CC3)C2)ncn1 (configuration not stated) -110%
O=C(NC1CC2(CCOCC2)Oc2ccccc21)c1[nH]ncc1Cl (configuration not stated) 3.95%
O=C(C1CCC1)N1CCCN(c2ccc([N+](=O)[O-])cn2)CC1 -127%
COc1cc2c(cc1OC)CN(C(=O)c1cc(=O)c3ccccc3o1)CC2 3.84%
Cc1ccc(NC(=O)Cn2cccc(S(=O)(=O)N3CCCCCC3)c2=O)c(C)c1 -3.12%
COc1cccc(CNC(=O)N2CCN(Cc3ccc4nccnc4c3)CC2)c1 -8.24%
COC(=O)c1ccc(C2Oc3ccccc3CN2c2ccccc2Cl)cc1 (configuration not stated) 22%
O=C(NCc1ccc2c(c1)OCO2)C1CCCN(c2nc3ccc(Cl)cc3[nH]2)C1 (configuration not stated) 7.49%
O=C(Cn1cncn1)N1CCN(C(c2ccccc2)c2ccccc2)CC1 -4.21%
CCOc1ccc(CNS(=O)(=O)c2cccc(-c3noc(C)n3)c2)cc1OC -8.47%
CCc1nnc2ccc(S(=O)(=O)N(CC)c3ccccc3)cn12 -281%
CCCCN(c1ccccc1)S(=O)(=O)c1cccc(C(=O)OCC(=O)NCc2ccc3c(c2)OCO3)c1 22.8%
Cc1ccc(N2C(=O)CN(S(C)(=O)=O)CC2(C)C(=O)NC2CCCCC2)c(C)c1 (configuration not stated) 15.1%
O=C(CCCn1c(=O)c2ccccc2n(Cc2ccccc2F)c1=O)NC1CCCC1 5.2%
COc1ccc(-c2ocnc2C(=O)NCc2ccc(OC)c(OC)c2)cc1 3.07%
COc1cccc(-c2cc(C(=O)N3CCN(c4ccc(N5CCOCC5)nn4)CC3)[nH]n2)c1 -8.45%
CC(=O)NC(Cc1cccc(C)c1)C(=O)NC1CCN(C(=O)c2cccc(C)c2)CC1 (configuration not stated) -1.31%
CS(=O)(=O)c1ccc(CN2CCC3(C/C=C/Cc4ccccc4OCC(=O)NC3)CC2)cc1 -3.81%
N#Cc1ccc(NC(=O)COC(=O)c2ccc3ccccc3n2)cc1 -17.7%
COc1cccc(NC(=O)Cn2c(-c3ccccc3)nc(C)cc2=O)c1 2.3%
Cc1cccc(C(=O)Nc2ccc(-n3c(C)nc4ncccc4c3=O)cc2C)c1 5.93%
COc1ccc(-c2nc(-c3nnn(Cc4cccc(F)c4)c3C)no2)cc1 0.245%
